# KDM5B inh: inhibitors of human KDM5B histone demethylase. Q9UGL1. KDM5B demethylase, FDH-coupled NADH fluorescence (FDH is formaldehyde dehydrogenase). Potency, µM (doses to about 57.7 µM), most hits filed as inhibitors. actives 2.6% (n = 220,000). AID 1347165; active means well fitted inhibition curve with a large enough effect; further: nearly all actives have a fitted effect of over 70% in size
# Target sequence (Q9UGL1 whole entry, looked up): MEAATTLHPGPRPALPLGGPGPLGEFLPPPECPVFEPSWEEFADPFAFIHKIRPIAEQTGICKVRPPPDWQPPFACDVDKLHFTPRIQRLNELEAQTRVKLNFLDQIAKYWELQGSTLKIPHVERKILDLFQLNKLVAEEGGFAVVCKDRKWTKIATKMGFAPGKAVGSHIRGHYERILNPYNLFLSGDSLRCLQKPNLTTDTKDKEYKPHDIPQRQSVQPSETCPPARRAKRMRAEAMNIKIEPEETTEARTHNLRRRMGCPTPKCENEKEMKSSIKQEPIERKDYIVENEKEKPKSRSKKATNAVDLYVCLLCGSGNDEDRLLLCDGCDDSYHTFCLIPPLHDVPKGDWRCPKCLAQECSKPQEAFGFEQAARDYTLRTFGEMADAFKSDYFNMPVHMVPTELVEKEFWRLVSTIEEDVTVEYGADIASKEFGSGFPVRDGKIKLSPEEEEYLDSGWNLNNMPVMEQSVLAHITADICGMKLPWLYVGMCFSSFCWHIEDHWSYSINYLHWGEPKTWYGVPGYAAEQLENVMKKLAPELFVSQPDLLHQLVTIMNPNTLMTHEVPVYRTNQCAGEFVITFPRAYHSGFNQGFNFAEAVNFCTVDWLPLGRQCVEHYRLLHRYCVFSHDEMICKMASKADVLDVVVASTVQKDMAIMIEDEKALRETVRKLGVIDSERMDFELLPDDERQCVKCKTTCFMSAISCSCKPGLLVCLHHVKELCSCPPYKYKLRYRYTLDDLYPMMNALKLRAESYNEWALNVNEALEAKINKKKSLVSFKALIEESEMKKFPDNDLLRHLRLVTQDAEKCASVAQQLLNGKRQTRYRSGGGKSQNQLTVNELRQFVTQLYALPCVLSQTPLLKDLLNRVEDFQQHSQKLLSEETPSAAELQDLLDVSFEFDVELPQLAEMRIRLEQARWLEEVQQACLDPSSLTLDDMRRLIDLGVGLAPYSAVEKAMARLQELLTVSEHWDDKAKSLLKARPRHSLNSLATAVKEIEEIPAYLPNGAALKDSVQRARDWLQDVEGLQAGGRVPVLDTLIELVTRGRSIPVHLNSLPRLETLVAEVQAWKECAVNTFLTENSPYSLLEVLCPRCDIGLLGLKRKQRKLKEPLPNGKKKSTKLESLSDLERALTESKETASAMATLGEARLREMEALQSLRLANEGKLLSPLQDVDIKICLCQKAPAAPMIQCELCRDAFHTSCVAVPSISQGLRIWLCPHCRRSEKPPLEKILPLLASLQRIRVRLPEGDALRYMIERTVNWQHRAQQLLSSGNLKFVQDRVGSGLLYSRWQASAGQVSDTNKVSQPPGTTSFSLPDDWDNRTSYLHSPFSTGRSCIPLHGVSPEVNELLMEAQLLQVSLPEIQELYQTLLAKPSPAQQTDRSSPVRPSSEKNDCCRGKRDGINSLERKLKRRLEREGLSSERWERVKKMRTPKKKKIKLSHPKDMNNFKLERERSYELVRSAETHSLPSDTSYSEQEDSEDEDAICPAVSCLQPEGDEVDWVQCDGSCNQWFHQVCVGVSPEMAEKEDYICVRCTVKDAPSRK
#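 Here, H3K4me3 peptide (12.5 µM in substrate mix) is demethylated by KDM5BΔAP, 200 nM final, after 10 min compound exposure. Formaldehyde product is coupled through FDH (0.25 U/mL in mix) to NADH fluorescence; 30-min ΔRFU feeds dose-response curves.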
# Numbers stand for hits; – = inactive. The full list was thinned out, with hits kept by preference.
SMILES,KDM5B inh
CN(C)C(=O)CCS(=O)(=O)Cc1coc(-c2ccc(F)cc2)n1,–
CCCNC(=O)CCc1cc2cc(OC)ccc2[nH]c1=O,32µM
COc1ccccc1CNC(=O)C(C)C,–
COc1ccc(CC(=O)N2CC[C@@H](CC(=O)O)[C@@H](CC3=NCCc4cc(OC)c(OC)cc43)C2)cc1,31.6µM
COc1cccc(NC(=O)c2ccnc(-c3nnc4ccc(Nc5ccccc5)nn34)c2)c1,–
CN1C(=O)CCCCC1C(=O)NCC1CCN(Cc2cccc(F)c2)CC1 (stereo not given),–
CC(C)(Oc1nn(Cc2cccc(Cl)c2)c2ccccc12)C(=O)NCCc1cnc[nH]1,–
COc1cc(CC(=O)Nc2cc(S(=O)(=O)N3CCCCC3)ccc2C)cc(OC)c1OC,–
CC(C)NC(=O)c1cc(-c2ccc(Cl)cc2)nc2ccccc12,–
O=C(CSc1nc2cc([N+](=O)[O-])ccc2o1)NC12CC3CC(CC(C3)C1)C2,–
O=C(O)C1Cc2ccccc2S1 (stereo not given),–
COCCn1c(C)nnc1-c1cc(-c2cccc(OC)c2)ccn1,35µM
O=C1CCCCC(Cc2ccccc2)(C(=O)NCc2ccc(F)cc2)N1 (stereo not given),–
CN(C)C(=O)c1ccc2c(c1)N(C)C(CC(=O)Nc1ccc[nH]c1=O)CO2 (stereo not given),–
COCc1c(C(=O)N[C@@H]2CN(c3ncccn3)C[C@H]2CN(C)C)noc1C,28µM
Fc1cc(Cl)c(OCc2noc(-c3ccsc3)n2)c(Cl)c1,–
O=C(NCCCn1nccc1C1CC1)[C@H]1CNC[C@@H](C(=O)N2CCCC2)C1,–
CCN(CC)C(=O)[C@@H]1C[C@@H](NC(=O)c2ccn(CC)c(=O)c2)CN1C(C)=O,28.2µM
O=S(=O)(NCCc1ncc2ccccn12)c1ccc(Br)cc1,–
Cc1ccc(C(=O)N2CCN(C(=O)c3nnn4c3COC(c3ccc(F)cc3)C4)CC2)cc1C (stereo not given),–
Cc1nc(N2CCOCC2)c2c(C(=O)N3CCN(c4cccc(C(F)(F)F)c4)CC3)c(C)oc2n1,–
Cc1nc(-c2ccccc2)sc1CCNC(=O)C(=O)Nc1ccc2c(c1)OCCO2,–
Cc1cc(NC(=S)NCCc2ccccc2)ccc1I,–
Cc1ccc(-c2cc(C(=O)Nc3ccc(S(=O)(=O)N4CCCCC4C)cc3)no2)cc1F (stereo not given),–
CCc1noc(-c2cccn3c(CNC(=O)C(C)c4ccccc4)nnc23)n1 (stereo not given),22µM
SMILES,KDM5B inh
CCOC(=O)c1cc(-c2ccc(S(=O)(=O)Nc3ccc(C)cc3Cl)s2)on1,–
COc1ccc2c(C)c(CC(=O)NCc3ccc(F)cc3)c(=O)oc2c1OC,–
CSc1nnnn1-c1c(C)n(C)n(-c2ccccc2)c1=O,–
CCN(CC)C(=S)SCc1csc(C)n1,–
CCCNc1nc(-c2ccc3[nH]c(=O)oc3c2)cs1,–
O=C(OC1CCCCC1)c1cccc(CS(=O)(=O)c2ccccc2)c1,–
N#Cc1ccc(OCCOC(=O)c2c(F)cccc2F)cc1,–
CCOC(=O)C1CCN([C@H]2CS(=O)(=O)C[C@@H]2S(=O)(=O)c2ccc(C)cc2)CC1,–
CCCCN(C)C(=O)c1c(C)oc2ccn(Cc3ccc(F)cc3)c(=O)c12,–
CCNC(=O)NC(=O)C(C)N(C)CCCCc1ccccc1 (stereo not given),–
COc1ccccc1CCC(=O)NCc1nnc2ccc(-c3ccc(C)cc3)nn12,–
Fc1c(Cl)cccc1Nc1ncncc1-c1nc(-c2ccccc2)no1,–
CN(C)C(=O)c1cccc(C(F)(F)F)c1,–
COc1ccccc1-c1nc(C(=O)NCCc2ccc(Cl)cc2)n2ccccc12,79.4µM
O=C(NC1CCCC1)O[C@H]1COCCN(c2nc3ccccc3o2)C1,–
Cc1ccccc1NS(=O)(=O)c1ccc2c(c1)-c1oncc1CO2,–
Cc1cc(C)c(CNC(=O)c2cc(-c3ccccc3)cc3c2OCCN3C(C)C)c(=O)[nH]1,35µM
O=C(CN1CSCC1=O)NC(c1ccc(F)cc1)C1CCCC1 (stereo not given),–
COc1ccccc1N(CC(=O)NC1CCCC1)S(C)(=O)=O,–
Fc1cc(F)cc(Cc2nc3nccc(-c4ccco4)n3n2)c1,25.1µM
Cc1ccc(S(=O)(=O)c2cn(CC(=O)Nc3ccc(F)c(Cl)c3)c3nc(C)ccc3c2=O)cc1,–
O=C1N(Cc2ccccc2F)CCOC12CCN(Cc1ccccc1F)CC2,15.8µM
COc1cc(F)ccc1-c1ccc(=O)n(CC(=O)N(C)C2CCS(=O)(=O)C2)n1 (stereo not given),–
CC(NC(=O)Cc1c[nH]c2ccccc12)c1cc2ccccc2o1 (stereo not given),–
COc1cccc(CNC(=O)N2CC(c3noc(-c4ccncc4)n3)C2)c1,–
SMILES,KDM5B inh
Cc1ccc(OCCCOc2ccc(Cl)cc2/C=N/NC(=O)c2ccccc2)c(C)c1,–
CC(C)c1ccc(OCc2nn3c(=O)c4ccccc4nc3s2)cc1,–
O=C(CSc1nnc(NC2CC2)s1)Nc1ccc(Cl)cc1,–
O[C@]1(c2ccccc2)CCN(Cc2ccncc2)C[C@H]1N1CCCC1,6.3µM
CC(C)c1noc(-c2cn(C3CCN(C(=O)c4cccc5[nH]ccc45)C3)nn2)n1 (stereo not given),22.4µM
COCCn1c(C)cc(C(=O)CSc2nnc(Nc3cccc(C)c3)s2)c1C,–
O=C(Nc1ccccc1Cl)N1CCCC2(C1)Nc1cccnc1NC2=NC1CCCC1 (stereo not given),28µM
O=C(CSc1ncc(-c2ccc(F)cc2)o1)Nc1cc(F)ccc1F,–
Cc1noc(-c2ccc3c(c2)OCO3)c1C(=O)NCCCc1ccccc1,25µM
COc1ccccc1-c1cc(C(=O)NCCc2ccc(Cl)cc2)nn2cccc12,–
CCCCCCCCCCSCC(=O)OCC(=O)c1ccc(-c2ccccc2)cc1,–
CCN(CC)S(=O)(=O)c1ccc(NC(=O)CN(c2ccc(C)c(Cl)c2)S(C)(=O)=O)cc1,–
COc1ccc(-c2ccc3c(c2)C(=O)N2CC[C@H](n4nnc(C(N)=O)c4C(N)=O)C[C@H]2C(=O)N3)c(OC)c1,–
CCCOc1ccc(Br)cc1C1C(C(=O)OC)=C(C)Nc2nnnn21 (stereo not given),–
O=C(COc1ccccc1)N1CCC(Cc2nc(-c3ccncc3)n[nH]2)CC1,–
O=C(O)CNS(=O)(=O)c1ccc(Br)cc1,–
Cc1cc(C(=O)N/N=C/c2ccsc2)cs1,–
NC(=O)c1ccsc1NC(=O)COC(=O)c1c(F)cccc1F,–
COc1ccc(-c2nc(C)c(C)cc2C#N)c2cccnc12,31.6µM
Cc1ccc(-n2nc(N3CCN(S(=O)(=O)c4cccc5nsnc45)CC3)ccc2=O)cc1,–
COC(=O)C1=C(C)N=C2SC=C(CC(=O)NCC3CCCO3)N2C1c1cc(OC)ccc1OC (stereo not given),–
CCC(O)c1cc2n(n1)CCN(c1nc(-c3ccccc3)nc3c1CCC3)C2 (stereo not given),–
CCN(CC)c1nc2c(c(=O)n(C)c(=O)n2C)n1Cc1ccc(F)cc1,–
CC[C@H]1CN(C(=O)NC2CCCCC2)CC[C@H]1CC(=O)NCc1ccco1,–
Cc1ccc(NC(=S)NNC(=O)Nc2ccc(Cl)cc2)cc1,–
SMILES,KDM5B inh
Cc1ccccc1-c1noc(-c2ccccc2C(=O)NCc2ccco2)n1,–
COCc1c(C(=O)N[C@@H]2CN(Cc3cccnc3)C[C@H]2CN(C)C)noc1C,–
CC(C)OCCCNC(=O)C1N(C(C)C)C(=O)C12CCCC2 (stereo not given),–
CCc1ccc(-c2csc(Nc3cccc(C)n3)n2)cc1,–
COc1ccc(OC)c(NC(=O)[C@H]2C[C@H](CCSC)N[C@]23C(=O)Nc2c(C)cc(Cl)cc23)c1,–
O=C(CCCCCCC(=O)NCCN1CCCC1)NCCN1CCCC1,–
Cc1ccc2c(Cl)c(C(=O)Nc3ccc(S(=O)(=O)Nc4cc(C)nc(C)n4)cc3)sc2c1,–

# Screening data deposited in PubChem by National Center for Advancing Translational Sciences (NCATS).
